NPC1 promoter act – NPC1 promoter activation | Huh7 NPC1 promoter luciferase reporter, 24 h | Potency, µM (titrated, usually from 9.22 µM), inactives show at the highest dose activation, usual class: activators | 320,000 tested, 2.4% active; note: % of control where 0% means no effect; nearly all actives have a fitted effect of over 60% in size
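Quantitative HTS used a cell-based reporter: Huh7 cells stably bearing the NPC1 promoter upstream of luciferase were treated with compounds for 24 h, and promoter activation was read as luminescence.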
Rab9 promoter act – activators of Rab9 promoter; 320,000 tested, 2.8% active; AID 485297; Huh7 Rab9 promoter-luciferase reporter, luminescence, 24 h; Potency, µM (highest dose often 9.22 µM), without a hit: at the highest dose activation, negative = inhibition, usual class: activators; note: % of control where 0% means no effect; nearly all actives have a fitted effect of over 60% in size
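Rab9 promoter-driven luciferase in stably transfected Huh7 cells; 1500 cells/well rested 2 h, exposed to compound in DMSO for 24 h at 37 °C, 5% CO2. Luminescence read 10 min after adding luciferase reagent at ambient temperature.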
Luc counter – Kinase-Glo luciferase inhibition (counter-screen); 200,000 tested, 0.28% active; Kinase-Glo luciferase, ATP luminescence, 8 min; AID 1379; Q27757; Potency, µM (top dose mostly 38.3 µM), inactives show at the top dose activity change, negative = inhibition, actives largely listed as inhibitors; note: % is set by controls: 0 for no effect and ±100 for the full control effect; nearly all actives have a fitted effect of over 60% in size
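Compound is pinned into ATP-containing buffer (10 uM ATP, imidazole pH 7.2, 7 mM MgCl2). Kinase-Glo luciferase reagent is then added. Light output is recorded following an 8-min room-temperature incubation.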
ELG1 genotox – genotoxicity induction in ELG1-luciferase HEK293T cells; AID 504466; 330,000 tested, 1.3% active; HEK293T ELG1-luciferase reporter, luminescence, 16 h; Potency, µM (top dose mostly 46 µM), inactives show at the highest dose activity change, positive = activation, usual class: activators; note: % of control where 0% means no effect; nearly all actives have a fitted effect of over 60% in size
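Genotoxicity was scored as increased ELG1-luciferase reporter signal, measured by ONE-Glo luminescence (30 min, room temperature). Compound or vehicle exposure of the HEK293T reporter cells lasted 16 hr at 37°C.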
FLuc counter – firefly luciferase modulation, counter-screen for miR-21 project; purified FLuc, Km substrates, luminescence inhibition; 360,000 tested, 6.9% active; Potency, µM (titrated, usually from 57.5 µM), without a hit: at the top dose activity change, negative = inhibition, hits mostly inhibitors;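 note: plate controls were vehicle for no effect and reference inhibitor for full effect; nearly all actives have a fitted effect of over 55% in size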
Target sequence (P08659 whole entry, looked up): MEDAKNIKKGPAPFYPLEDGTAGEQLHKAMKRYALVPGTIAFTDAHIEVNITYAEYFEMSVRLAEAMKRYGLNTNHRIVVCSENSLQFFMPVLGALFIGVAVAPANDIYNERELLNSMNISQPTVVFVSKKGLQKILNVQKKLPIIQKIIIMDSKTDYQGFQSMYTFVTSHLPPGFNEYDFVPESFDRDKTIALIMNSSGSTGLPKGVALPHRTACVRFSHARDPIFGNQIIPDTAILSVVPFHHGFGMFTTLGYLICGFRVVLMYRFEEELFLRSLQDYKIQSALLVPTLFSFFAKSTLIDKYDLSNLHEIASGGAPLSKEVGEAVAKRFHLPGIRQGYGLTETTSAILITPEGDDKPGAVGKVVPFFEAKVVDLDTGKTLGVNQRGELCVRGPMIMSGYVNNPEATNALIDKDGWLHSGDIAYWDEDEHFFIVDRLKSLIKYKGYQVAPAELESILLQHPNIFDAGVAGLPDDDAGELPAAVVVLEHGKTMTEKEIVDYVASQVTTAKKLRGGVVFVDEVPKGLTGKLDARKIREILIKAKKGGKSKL
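Purified P. pyralis luciferase (10nM final) with 10uM D-luciferin and 10uM ATP (Km levels) in 50mM Tris acetate pH 7.5, 10mM Mg acetate, 0.01% Tween-20, 0.05% BSA; qHTS 6-point titration, ~60 µM downward; luminescence read.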
SMN2 splice up – enhancers of SMN2 splice variant expression; HEK293 SMN2-luciferase splicing reporter, luminescence, 30-36 h; Potency, µM (highest dose often 46.1 µM), for inactives: at the top dose activity change, positive = activation, hits mostly activators; 210,000 tested, 2.8% active; note: % of control where 0% means no effect; nearly all actives have a fitted effect of over 55% in size
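qHTS luciferase splicing reporter: luminescence rises when SMN2 exon 7 is included in transfected HEK293 cells. Compound exposure lasted 30-36 h at 37C, with 4.5 mM final sodium butyrate as control, followed by a ONE-Glo read.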
Starred values were filed as active, the others as inactive; ? = inconclusive; · = no result given; [ ] = another dose, or the depositor's remark. A selection: hits, their analogues and other compounds. The true share with any hit is near 7.3%. Calls come from the whole dose curve; as a rule, active = well fitted curve in the direction sought with a large enough effect; inconclusive = small, poorly fitted or top-dose-only effect, or another doubt; inactive = no such curve, though single readings can be large; an effect the other way counts as inactive or inconclusive. Potency is the fitted concentration of half-maximal effect.

SMILES | NPC1 promoter act | Rab9 promoter act | Luc counter | ELG1 genotox | FLuc counter | SMN2 splice up
Cc1ccccc1NC(=O)Nc1ccc2c(c1)CCC2 | 2.82µM* | 2.51µM* | · | ? | 2.39µM* | ·
O=C(/C=C/c1c(F)cccc1Cl)Nc1ccc(S(=O)(=O)Nc2ncccn2)cc1 | 0.2% | -2.6% | · | 11.4% | ? | ·
COc1ccc(NC(=O)COC(=O)c2ccc3ccccc3n2)cc1 | 2.1% | -5.5% | · | 0.7% | -1.1% | ·
CCCCc1ccc(Nc2ncccc2C#N)cc1 | ? | 2.82µM* | ? | ? | 9.53µM* | ?
COCCn1c(C)cc(C(=O)COC(=O)c2ccc3ncsc3c2)c1C | 2.82µM* | 2.82µM* | -2.9% | ? | 6.75µM* | 15.3%
Cc1ccc(CCNC(=O)Cn2cccc2)cc1 | -2.9% | 1.0% | -4.0% | 0.8% | 1.9% | 8.8%
NNC(=O)c1ccc(COc2ccc(Br)cc2)o1 | 12.2% | 0.5% | · | -2.8% | -8.0% | ·
CN(C(=O)c1ccc2c(c1)OCO2)C1(C(=O)NC2CCCC2)CCCCC1 | 1.5% | -3.3% | 5.5% | -3.7% | 1.2%[2.3 µM] | 2.2%
Cc1cccc2c1NC(=O)/C2=C\C(=O)c1cccs1 | 0.1% | 0.2% | -4.1% | 7.9% | 4.78µM* | -32.9%
Cc1cc(C)c(NC(=O)CSc2nc3ccccc3c3nc(-c4ccccc4)nn23)c(C)c1 | · | · | · | · | -0.1% | ·
CCc1cc2cc(C(=O)N3CCN(Cc4ccccc4)CC3)sc2s1 | · | · | -2.2% | · | 16.9µM* | -19.5%
Cc1ccc(-c2cc(C(F)(F)F)n3nc(-c4ccc(Cl)cc4)cc3n2)cc1 | · | · | · | · | 1.9% | -4.8%
OCC(CO)(CBr)CBr | · | · | · | · | · | -9.0%
Cc1ccc2nc(NC(=O)c3ccc(Br)o3)sc2c1 | 1.41µM* | 1.12µM* | · | ? | 1.35µM* | ·
CC(C)(C)c1ccc(C(=O)Nc2cccnc2)cc1 | 2.82µM* | 3.98µM* | · | 2.31µM* | 2.69µM* | ·
COc1cccc(-c2nc3ccccc3c(=O)o2)c1 | 12.3% | 8.7% | -21.1% | ? | 4.78µM* | -13.2%
Cc1ccc2nc(-c3ccc(NC(=O)c4ccco4)cc3)[nH]c2c1 | 1.58µM* | 3.55µM* | -2.6% | 2.06µM* | 3.01µM* | 7.94µM*
COc1ccc2c(c1)C(c1ccc([N+](=O)[O-])cc1)=NNC(c1ccco1)=N2 | -0.1% | -1.9% | -4.3% | -2.1% | 13.5µM* | -26.5%
CCOc1ccc(NC(=O)NCc2ccc3c(c2)CCN3C(C)=O)cc1 | · | · | · | · | -6.1% | ·
COc1ccc(C#Cc2ccc3c(=O)c4ccccc4n(C)c3c2)cc1 | -2.3% | -0.9% | · | -3.6% | -16.6% | ·
COc1ccc(-n2nc3cc(C)c(NC(=O)C(C)C)cc3n2)cc1 | 0.316µM* | 0.316µM* | -1.9% | ? | 0.213µM* | 2.82µM*
CCN(CC)c1ccc(/C=N/NS(=O)(=O)c2ccc(C)c([N+](=O)[O-])c2)cc1 | -3.8% | -5.6% | · | 6.7% | 1.9% | ·
Cc1ccc(/C(N)=N/OC(=O)CCC2CCCCC2)cc1 | 11.0% | 18.0% | -1.0% | 9.2% | 19µM* | 15.8%
COc1ccc(OCc2cc(C(=O)NCC(C)Oc3cccnc3)no2)c(Cl)c1 (configuration not stated) | ? | ? | · | 6.1% | 15.1µM* | ·
N#Cc1ccc(/C=C/C(=O)c2cccnc2)cc1 | -11.4% | 1.4% | 0.5% | ? | -12.7% | 2.3%
CC(=O)Nc1ccc(/C=N/N2C(C)CCCC2C)cc1 (configuration not stated) | 11.0% | 16.3% | 4.6% | 7.2% | 1.4% | -29.1%
C=CC(=O)Nc1sc2c(c1C(N)=O)CCCC2 | -12.3% | -3.4% | · | 4.3% | ? | ·
O=C(O)c1cccc(-c2nnn(Cc3ccccc3)n2)c1 | 1.41µM* | 0.708µM* | 2.2% | 12.7% | 10.7µM* | 2.51µM*
O=C(NCCc1ccccc1)c1ccccc1NC(=O)C1CCCO1 (configuration not stated) | 1.41µM* | 1.26µM* | 1.1% | ? | ? | 3.55µM*
CCN(CC)C(=S)SCC(=O)c1c(C)[nH]c2ccccc12 | 0.4% | 2.8% | 2.0% | 1.7% | ? | ?

Assay outcomes (PubChem BioAssay)
